According to PubChem BioAssay AID1159580 (chemical genetic matrix, 2015):
Values joined by “and” are separate entries in the source; they are usually repeats but may differ in a detail not shown here. Identical values can stand only once. In all, about 5,500 compounds went through this assay and about 2,000 (36%) were called active. Inconclusive results (about 18%) are left out. This is one part of the list. Unmarked numbers belong to inactive results. Cut-off read from the data, not from the text of the source: active = normalized growth mostly below about 0.91 (no sharp cut-off); inconclusive = no clear call, values can overlap the other calls; inactive = mostly above about 0.92.

Assay: chemical genetic growth profiling, strain panel (AID 1159580);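 note: tested at 20 µM; growth read once vehicle control cultures reached saturation at 30 °C; 1 = growth at the plate median or of vehicle wells; lower values mean less growth of the strain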
Details: S. cerevisiae deletion strains, growth OD

With `Cc1ccc(N(CC2=NCCN2)c2cccc(O)c2)cc1` the normalized growth (locus YAL013W, strain DEP1, active compounds read low) was 0.994 and 0.986, the normalized growth (locus YAL021C, strain ccr4, active compounds read low) was 1.01 and the normalized growth (locus YAL026C, strain drs2, active compounds read low) was 1.02. It also gave a normalized growth (locus YAL030W, strain snc1, active compounds read low) of 1.02, a normalized growth (locus YAL040C, strain CLN3, active compounds read low) of 1.01 and a normalized growth (locus YBL061C, strain skt5, active compounds read low) of 0.998. For the same compound, the normalized growth (locus YBR009C, strain hhf1, active compounds read low) was 1.02, the normalized growth (locus YBR021W, strain FUR4, active compounds read low) was 0.991 and the normalized growth (locus YBR023C, strain chs3, active compounds read low) was 1.02. The normalized growth (locus YBR171W, strain sec66, active compounds read low) was 1.01, the normalized growth (locus YBR229C, strain ROT2, active compounds read low) was 1 and the normalized growth (locus YBR231C, strain swc5, active compounds read low) was 1.01. It also gave a normalized growth (locus YBR279W, strain paf1, active compounds read low) of 1.01, a normalized growth (locus YCL011C, strain gbp2, active compounds read low) of 1.02 and a normalized growth (locus YCL016C, strain dcc1, active compounds read low) of 0.998. For the same compound, the normalized growth (locus YCL029C, strain bik1, active compounds read low) was 1.01, the normalized growth (locus YCL061C, strain MRC1 (second series), active compounds read low) was 0.992 and the normalized growth (locus YCL069W, strain vba3, active compounds read low) was 1.02. The normalized growth (locus YCR088W, strain abp1, active compounds read low) was 1.01, the normalized growth (locus YDL005C, strain med2, active compounds read low) was 1.02 and the normalized growth (locus YDL035C, strain GPR1, active compounds read low) was 0.985. For the same compound, the normalized growth (locus YDL040C, strain nat1, active compounds read low) was 1.01, the normalized growth (locus YDL074C, strain BRE1, active compounds read low) was 0.908 and the normalized growth (locus YDL101C, strain DUN1, active compounds read low) was 0.983. The normalized growth (locus YDL134C, strain PPH21, active compounds read low) was 0.994, the normalized growth (locus YDL185W, strain tfp1, active compounds read low) was 1.02 and the normalized growth (locus YDL192W, strain arf1, active compounds read low) was 1.01. The normalized growth (locus YDR001C, strain nth1, active compounds read low) was 1.01, the normalized growth (locus YDR069C, strain doa4, active compounds read low) was 0.998 and the normalized growth (locus YDR101C, strain arx1, active compounds read low) was 0.985. It also gave a normalized growth (locus YDR137W, strain rgp1, active compounds read low) of 1.02, a normalized growth (locus YDR150W, strain NUM1, active compounds read low) of 1.01 and a normalized growth (locus YDR159W, strain sac3, active compounds read low) of 1. The normalized growth (locus YDR162C, strain NBP2, active compounds read low) was 0.976, the normalized growth (locus YDR195W, strain ref2) was 1.02 and the normalized growth (locus YDR297W, strain sur2, active compounds read low) was 1.02. The normalized growth (locus YDR318W, strain mcm21, active compounds read low) was 0.991, the normalized growth (locus YDR334W, strain swr1, active compounds read low) was 1.04 and the normalized growth (locus YDR335W, strain msn5, active compounds read low) was 1.03. For the same compound, the normalized growth (locus YDR363W, strain ESC2, active compounds read low) was 1.06, the normalized growth (locus YDR388W, active compounds read low) was 1.01 and the normalized growth (locus YDR392W, strain spt3, active compounds read low) was 0.95. For the same compound, the normalized growth (locus YDR502C, strain sam2, active compounds read low) was 0.977, the normalized growth (locus YEL003W, strain gim4, active compounds read low) was 1.03 and the normalized growth (locus YEL037C, strain rad23, active compounds read low) was 1.03. For the same compound, the normalized growth (locus YEL061C, strain CIN8 (second series), active compounds read low) was 1.02, the normalized growth (locus YEL061C, strain CIN8, active compounds read low) was 1.04 and the normalized growth (locus YER002W, strain NOP16, active compounds read low) was 1.01. The normalized growth (locus YER015W, strain faa2, active compounds read low) was 1.02, the normalized growth (locus YER016W, strain bim1, active compounds read low) was 1.02 and the normalized growth (locus YER110C, active compounds read low) was 1.03. For the same compound, the normalized growth (locus YER111C, strain swi4, active compounds read low) was 1.02, the normalized growth (locus YER155C, strain BEM2 (second series), active compounds read low) was 0.929 and the normalized growth (locus YER155C, strain BEM2, active compounds read low) was 1.01. It also gave a normalized growth (locus YER167W, strain BCK2, active compounds read low) of 0.972, a normalized growth (locus YFR010W, strain ubp6, active compounds read low) of 1.02 and a normalized growth (locus YGL078C, strain dbp3, active compounds read low) of 0.995. The normalized growth (locus YGL086W, strain mad1, active compounds read low) was 1.02, the normalized growth (locus YGL167C, strain pmr1, active compounds read low) was 1.02 and the normalized growth (locus YGL173C, strain kem1, active compounds read low) was 1.01. The normalized growth (locus YGL227W, strain vid30, active compounds read low) was 1.03, the normalized growth (locus YGL240W, strain doc1, active compounds read low) was 0.972 and the normalized growth (locus YGL248W, strain PDE1, active compounds read low) was 0.997. For the same compound, the normalized growth (locus YGL253W, strain hxk2, active compounds read low) was 1.02, the normalized growth (locus YGR078C, strain PAC10, active compounds read low) was 0.972 and 1.01 and the normalized growth (locus YGR135W, strain pre9, active compounds read low) was 0.976. The normalized growth (locus YGR229C, strain SMI1, active compounds read low) was 0.912 and 0.979, the normalized growth (locus YGR252W, strain gcn5, active compounds read low) was 0.926 and the normalized growth (locus YHR013C, strain ard1, active compounds read low) was 1. For the same compound, the normalized growth (locus YHR027C, strain rpn1, active compounds read low) was 1.01, the normalized growth (locus YHR030C, strain SLT2, active compounds read low) was 1.01 and 1.04 and the normalized growth (locus YHR079C, strain IRE1 (second series), active compounds read low) was 0.99. It also gave a normalized growth (locus YHR079C, strain IRE1, active compounds read low) of 1.05, a normalized growth (locus YHR094C, strain hxt1, active compounds read low) of 1 and a normalized growth (locus YHR129C, strain ARP1, active compounds read low) of 0.984. The normalized growth (locus YHR142W, strain chs7, active compounds read low) was 1.02, the normalized growth (locus YHR200W, strain rpn10, active compounds read low) was 1 and the normalized growth (locus YIL066C, strain RNR3, active compounds read low) was 1.01. For the same compound, the normalized growth (locus YIL073C, strain SPO22, active compounds read low) was 1.1, the normalized growth (locus YIL125W, strain kgd1, active compounds read low) was 0.993 and the normalized growth (locus YIR030C, strain dcg1, active compounds read low) was 1.01. For the same compound, the normalized growth (locus YJL092W, strain hpr5, active compounds read low) was 1.02, the normalized growth (locus YJL095W, strain BCK1 (second series), active compounds read low) was 1.01 and the normalized growth (locus YJL095W, strain BCK1, active compounds read low) was 0.905 and 1.04. For the same compound, the normalized growth (locus YJL115W, strain asf1, active compounds read low) was 1.03, the normalized growth (locus YJL129C, strain trk1, active compounds read low) was 1.02 and the normalized growth (locus YJL134W, strain LCB3, active compounds read low) was 1.01. The normalized growth (locus YJL154C, strain vps35, active compounds read low) was 1.03, the normalized growth (locus YJL164C, strain tpk1, active compounds read low) was 1 and the normalized growth (locus YJL166W, strain qcr8, active compounds read low) was 0.993. The normalized growth (locus YJL168C, strain set2, active compounds read low) was 1.01, the normalized growth (locus YJL187C, strain SWE1 (second series), active compounds read low) was 0.993 and the normalized growth (locus YJL187C, strain SWE1, active compounds read low) was 1.01. The normalized growth (locus YJR043C, strain POL32, active compounds read low) was 0.85 (active) and the normalized growth (locus YJR066W, strain TOR1, active compounds read low) was 0.978.
